{"source": "the supplement of paper PMC8728848", "test_in_all_cases": "glycan array binding signal (z-score within array); higher = stronger binding", "settings_in_all_cases": "glycan notation: IUPAC condensed, linker removed", "key": {"[1]": {"target": "Fuc(a1-2)Gal(b1-3)GalNAc(a1-3)[Fuc(a1-2)]Gal(b1-4)Glc", "method_in_brief": "(§1)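 Columns mapping to the same glycan were averaged after glycan names were converted to IUPAC-condensed notation. The data come from 3228 arrays in the Consortium for Functional Glycomics database, limited to those with an available protein sequence. Binding is reported as a within-array Z-score averaged across arrays of one protein sequence and across linkers.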"}, "[2]": {"target": "Fuc(a1-2)Gal(b1-3)GlcNAc(b1-3)[Gal(b1-4)GlcNAc(b1-6)]Gal(b1-4)Glc", "method_in_brief": "as §1"}, "[3]": {"target": "Fuc(a1-2)[Gal(a1-3)]Gal(b1-4)Glc", "method_in_brief": "as §1"}, "[4]": {"target": "Fuc(a1-2)[Gal(a1-3)]Gal(b1-4)GlcNAc(b1-2)Man(a1-3)[Fuc(a1-2)[Gal(a1-3)]Gal(b1-4)GlcNAc(b1-2)Man(a1-6)]Man(b1-4)GlcNAc(b1-4)GlcNAc", "method_in_brief": "as §1"}, "[5]": {"target": "Fuc(a1-2)[GalNAc(a1-3)]Gal(b1-4)GlcNAc(b1-2)Man(a1-3)[Fuc(a1-2)[GalNAc(a1-3)]Gal(b1-4)GlcNAc(b1-2)Man(a1-6)]Man(b1-4)GlcNAc(b1-4)GlcNAc", "method_in_brief": "as §1"}, "[6]": {"target": "Fuc(a1-2)[GalNAc(a1-4)]Gal(b1-4)GlcNAc", "method_in_brief": "as §1"}, "[7]": {"target": "Fuc(a1-3)[Gal(b1-4)]GlcNAc(b1-4)Gal(b1-4)[Fuc(a1-3)]GlcNAc(b1-4)Gal(b1-4)[Fuc(a1-3)]GlcNAc", "method_in_brief": "as §1"}, "Gal(a1-3)GalNAc": {"target": "Gal(a1-3)GalNAc", "method_in_brief": "as §1"}, "[8]": {"target": "Gal(b1-3)[Fuc(a1-4)]GlcNAc(b1-3)Gal(b1-4)[Fuc(a1-3)]GlcNAc", "method_in_brief": "as §1"}, "[9]": {"target": "Gal(b1-3)[Fuc(a1-4)]GlcNAc(b1-6)GalNAc", "method_in_brief": "as §1"}, "[10]": {"target": "Gal(b1-3)[Neu5Ac(b2-6)]GalNAc", "method_in_brief": "as §1"}, "[11]": {"target": "Gal(b1-4)GlcNAc(b1-3)Gal(b1-4)GlcNAc(b1-2)Man(a1-3)[Gal(b1-4)GlcNAc(b1-3)Gal(b1-4)GlcNAc(b1-2)Man(a1-6)]Man(b1-4)GlcNAc(b1-4)[Fuc(a1-6)]GlcNAc", "method_in_brief": "as §1"}, "[12]": {"target": "Gal(b1-4)GlcNAc(b1-3)Gal(b1-4)GlcNAc(b1-2)[Gal(b1-4)GlcNAc(b1-3)Gal(b1-4)GlcNAc(b1-6)]Man(a1-6)[Gal(b1-4)GlcNAc(b1-3)Gal(b1-4)GlcNAc(b1-2)Man(a1-3)]Man(b1-4)GlcNAc(b1-4)[Fuc(a1-6)]GlcNAc", "method_in_brief": "as §1"}, "[13]": {"target": "Gal(b1-4)GlcNAc(b1-3)Gal(b1-4)GlcNAc(b1-3)Gal(b1-4)GlcNAc(b1-2)[Gal(b1-4)GlcNAc(b1-3)Gal(b1-4)GlcNAc(b1-3)Gal(b1-4)GlcNAc(b1-6)]Man(a1-6)[Gal(b1-4)GlcNAc(b1-3)Gal(b1-4)GlcNAc(b1-3)Gal(b1-4)GlcNAc(b1-2)Man(a1-3)]Man(b1-4)GlcNAc(b1-4)[Fuc(a1-6)]GlcNAc", "method_in_brief": "as §1"}, "[14]": {"target": "Gal(b1-4)GlcNAc(b1-3)Gal(b1-4)GlcNAc(b1-3)Gal(b1-4)GlcNAc(b1-3)Gal(b1-4)GlcNAc(b1-2)Man(a1-3)[Gal(b1-4)GlcNAc(b1-3)Gal(b1-4)GlcNAc(b1-3)Gal(b1-4)GlcNAc(b1-3)Gal(b1-4)GlcNAc(b1-2)Man(a1-6)]Man(b1-4)GlcNAc(b1-4)[Fuc(a1-6)]GlcNAc", "method_in_brief": "as §1"}, "[15]": {"target": "Gal(b1-4)GlcNAc(b1-3)Gal(b1-4)GlcNAc(b1-3)Gal(b1-4)GlcNAc(b1-3)Gal(b1-4)GlcNAc(b1-2)[Gal(b1-4)GlcNAc(b1-3)Gal(b1-4)GlcNAc(b1-3)Gal(b1-4)GlcNAc(b1-3)Gal(b1-4)GlcNAc(b1-6)]Man(a1-6)[Gal(b1-4)GlcNAc(b1-3)Gal(b1-4)GlcNAc(b1-3)Gal(b1-4)GlcNAc(b1-3)Gal(b1-4)GlcNAc(b1-2)Man(a1-3)]Man(b1-4)GlcNAc(b1-4)[Fuc(a1-6)]GlcNAc", "method_in_brief": "as §1"}, "[16]": {"target": "Gal(b1-4)GlcNAc(b1-3)Gal(b1-4)GlcNAc(b1-3)Gal(b1-4)GlcNAc(b1-3)Gal(b1-4)GlcNAc(b1-3)Gal(b1-4)GlcNAc(b1-2)[Gal(b1-4)GlcNAc(b1-3)Gal(b1-4)GlcNAc(b1-3)Gal(b1-4)GlcNAc(b1-3)Gal(b1-4)GlcNAc(b1-3)Gal(b1-4)GlcNAc(b1-6)]Man(a1-6)[Gal(b1-4)GlcNAc(b1-3)Gal(b1-4)GlcNAc(b1-3)Gal(b1-4)GlcNAc(b1-3)Gal(b1-4)GlcNAc(b1-3)Gal(b1-4)GlcNAc(b1-2)Man(a1-3)]Man(b1-4)GlcNAc(b1-4)[Fuc(a1-6)]GlcNAc", "method_in_brief": "as §1"}, "[17]": {"target": "Gal(b1-4)GlcNAc(b1-3)Gal(b1-4)GlcNAc(b1-3)Gal(b1-4)GlcNAc(b1-3)Gal(b1-4)GlcNAc(b1-3)Gal(b1-4)GlcNAc(b1-3)Gal(b1-4)GlcNAc(b1-2)Man(a1-3)[Gal(b1-4)GlcNAc(b1-3)Gal(b1-4)GlcNAc(b1-3)Gal(b1-4)GlcNAc(b1-3)Gal(b1-4)GlcNAc(b1-3)Gal(b1-4)GlcNAc(b1-3)Gal(b1-4)GlcNAc(b1-2)Man(a1-6)]Man(b1-4)GlcNAc(b1-4)GlcNAc", "method_in_brief": "as §1"}, "[18]": {"target": "Gal(b1-4)GlcNAc(b1-6)[Gal(b1-3)]GalNAc", "method_in_brief": "as §1"}, "[19]": {"target": "GalNAc(a1-3)GalNAc(b1-3)Gal(a1-4)Gal(b1-4)Glc", "method_in_brief": "as §1"}}, "note": "This excerpt belongs to a sample that is enriched for the strongest signals.", "data": [{"binder": "Gal 8 (Homo sapiens) (protein) MLSLNNLQNIIYNPVIPYVGTIPDQLDPGTLIVICGHVPSDADRFQVDLQNGSSVKPRADVAFHFNPRFKRAGCIVCNTLINEKWGREEITYDTPFKREKSFEIVIMVLKDKFQVAVNGKHTLLYGHRIGPEKIDTLGIYGKVNIHSIGFSFSSDLQSTQASSLELTEISRENVPKSGTPQLQTVSPSWDLQGHGSETFCSVLWTRVFLEIAFCRPIGLTVASFQSLPFAARLNTPMGPGRTVVVKGEVNANAKSFNVDLLAGKSKDIALHLNPRLNIKAFVRNSFLQESWGEEERNITSFPFSPGMYFEMIIYCDVREFKVAVNGVHSLEYKHRFKELSSIDTLEINGDIHLLEVRSW", "values": [{"measurement": "glycan array binding signal (z-score)", "setting": "[1]", "result": 0.572}, {"measurement": "glycan array binding signal (z-score)", "setting": "[2]", "result": 0.003}, {"measurement": "glycan array binding signal (z-score)", "setting": "[3]", "result": 4.4}, {"measurement": "glycan array binding signal (z-score)", "setting": "[4]", "result": 4.31}, {"measurement": "glycan array binding signal (z-score)", "setting": "[5]", "result": 5.81}, {"measurement": "glycan array binding signal (z-score)", "setting": "[6]", "result": -0.357}, {"measurement": "glycan array binding signal (z-score)", "setting": "[7]", "result": -0.35}, {"measurement": "glycan array binding signal (z-score)", "setting": "Gal(a1-3)GalNAc", "result": -0.387}, {"measurement": "glycan array binding signal (z-score)", "setting": "[8]", "result": -0.39}, {"measurement": "glycan array binding signal (z-score)", "setting": "[9]", "result": -0.355}, {"measurement": "glycan array binding signal (z-score)", "setting": "[10]", "result": -0.387}, {"measurement": "glycan array binding signal (z-score)", "setting": "[11]", "result": 3.06}, {"measurement": "glycan array binding signal (z-score)", "setting": "[12]", "result": 6.42}, {"measurement": "glycan array binding signal (z-score)", "setting": "[13]", "result": 6.12}, {"measurement": "glycan array binding signal (z-score)", "setting": "[14]", "result": 3.61}, {"measurement": "glycan array binding signal (z-score)", "setting": "[15]", "result": 5.79}, {"measurement": "glycan array binding signal (z-score)", "setting": "[16]", "result": 5.3}, {"measurement": "glycan array binding signal (z-score)", "setting": "[17]", "result": 5.33}, {"measurement": "glycan array binding signal (z-score)", "setting": "[18]", "result": -0.305}, {"measurement": "glycan array binding signal (z-score)", "setting": "[19]", "result": 0.169}]}]}
